From article PMC8384837, “Expanding the binding specificity for RNA recognition by a PUF domain”
Residue numbers refer to the chain shown, from its start.

How the values were obtained:
Assay in all cases: yeast three-hybrid, YBZ-1, SC-Leu-His + 0.5 mM 3-AT, 4 days
Settings in all cases: tags: N-Gal4 AD-HA kept; label: inside an RPR1-promoter hybrid RNA with tandem MS2 sites; ssRNA
PUM1 PUF domain R1-KQR = PUM1 PUF domain R1-KQR (Homo sapiens, UniProt Q14671 828-1176, S863K;R864Q;Q867R)
Method in brief: (§1)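 The interaction score is the log change in how often each variant appears, from input to selection. Frequencies came from PCR-amplified, Illumina-sequenced repeat regions of Pumilio-1 PUF domain libraries grown in strain YBZ-1 (LexA–MS2 coat fusion, HIS3 reporter) alongside matching RNA elements. Input plates were SC-Leu and selection plates were SC-Leu-His + 0.5 mM 3-AT, each for four days, and the log2 calculation used a pseudocount of 1 where a variant was absent.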

PUM1 PUF domain R1-YIR = PUM1 PUF domain R1-YIR (Homo sapiens, UniProt Q14671 828-1176, S863Y;R864I;Q867R)
Method in brief: as §1

PUM1 PUF domain R5-RFS = PUM1 PUF domain R5-RFS (Homo sapiens, UniProt Q14671 828-1176, C1007R;R1008F;Q1011S)
Method in brief: as §1

PUM1 PUF domain R6-KWV = target: T1, PUM1 PUF domain R6-KWV (Homo sapiens, UniProt Q14671 828-1176, N1043K;Y1044W;Q1047V)
T1 sequence: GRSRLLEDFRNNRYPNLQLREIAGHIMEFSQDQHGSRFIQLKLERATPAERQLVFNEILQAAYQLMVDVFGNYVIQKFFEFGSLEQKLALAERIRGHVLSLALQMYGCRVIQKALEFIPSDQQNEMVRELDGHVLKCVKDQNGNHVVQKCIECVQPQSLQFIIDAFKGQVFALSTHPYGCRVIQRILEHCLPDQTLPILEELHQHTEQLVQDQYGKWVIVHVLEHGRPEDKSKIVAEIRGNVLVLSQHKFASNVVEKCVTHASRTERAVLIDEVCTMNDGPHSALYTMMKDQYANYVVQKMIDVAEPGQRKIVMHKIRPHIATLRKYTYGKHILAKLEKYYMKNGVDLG
Method in brief: as §1

PUM1 PUF domain R6-HFT = target: T2, PUM1 PUF domain R6-HFT (Homo sapiens, UniProt Q14671 828-1176, N1043H;Y1044F;Q1047T)
T2 sequence: T1 sequence with K216H, W217F, V220T
Method in brief: as §1

PUM1 PUF domain R5-FHG = PUM1 PUF domain R5-FHG (Homo sapiens, UniProt Q14671 828-1176, C1007F;R1008H;Q1011G)
Method in brief: as §1

PUM1 PUF domain R1-NFH = PUM1 PUF domain R1-NFH (Homo sapiens, UniProt Q14671 828-1176, S863N;R864F;Q867H)
Method in brief: as §1

PUM1 PUF domain R7-RMR = PUM1 PUF domain R7-RMR (Homo sapiens, UniProt Q14671 828-1176, S1079R;N1080M;E1083R)
Method in brief: as §1

PUM1 PUF domain R7-RTC = PUM1 PUF domain R7-RTC (Homo sapiens, UniProt Q14671 828-1176, S1079R;N1080T;E1083C)
Method in brief: as §1

PUM1 PUF domain R8-LHK = PUM1 PUF domain R8-LHK (Homo sapiens, UniProt Q14671 828-1176, N1122L;Y1123H;Q1126K)
Method in brief: as §1

## GGCUAGAACUAGUGGAUCCCCCGGCGCCCGGCGGCUCGAGCCCGGGUAAGUGUAAAUCGUCUGCAUGCCGCCGGGCGCCAUGCCUGCAGGUCGACUCUAGAAAACAUG
PUM1 PUF domain R1-KQR
  binding signal: 5.28 log2 enrichment (interaction score)
PUM1 PUF domain R1-YIR
  binding signal: 6.92 log2 enrichment (interaction score)

## GGCUAGAACUAGUGGAUCCCCCGGCGCCCGGCGGCUCGAGCCCGGGUAAGUGUAAAUAGUCUGCAUGCCGCCGGGCGCCAUGCCUGCAGGUCGACUCUAGAAAACAUG
PUM1 PUF domain R5-RFS
  binding signal: 2.61 log2 enrichment (interaction score)
PUM1 PUF domain R1-YIR
  binding signal: 3.77 log2 enrichment (interaction score)
PUM1 PUF domain R6-KWV
  binding signal: 6.02 log2 enrichment (interaction score)
PUM1 PUF domain R6-HFT
  binding signal: 3.78 log2 enrichment (interaction score)

## GGCUAGAACUAGUGGAUCCCCCGGCGCCCGGCGGCUCGAGCCCGGGUAAGUGUGAAUAGUCUGCAUGCCGCCGGGCGCCAUGCCUGCAGGUCGACUCUAGAAAACAUG
PUM1 PUF domain R5-RFS
  binding signal: 1.78 log2 enrichment (interaction score)

## GGCUAGAACUAGUGGAUCCCCCGGCGCCCGGCGGCUCGAGCCCGGGUAAGUGUCAAUAGUCUGCAUGCCGCCGGGCGCCAUGCCUGCAGGUCGACUCUAGAAAACAUG
PUM1 PUF domain R5-RFS
  binding signal: 5.34 log2 enrichment (interaction score)
PUM1 PUF domain R5-FHG
  binding signal: 2.68 log2 enrichment (interaction score)

## GGCUAGAACUAGUGGAUCCCCCGGCGCCCGGCGGCUCGAGCCCGGGUAAGUGUAAAUUGUCUGCAUGCCGCCGGGCGCCAUGCCUGCAGGUCGACUCUAGAAAACAUG
PUM1 PUF domain R1-NFH
  binding signal: 3.4 log2 enrichment (interaction score)
PUM1 PUF domain R1-YIR
  binding signal: 4.41 log2 enrichment (interaction score)

## GGCUAGAACUAGUGGAUCCCCCGGCGCCCGGCGGCUCGAGCCCGGGUAAGUUUAAAUAGUCUGCAUGCCGCCGGGCGCCAUGCCUGCAGGUCGACUCUAGAAAACAUG
PUM1 PUF domain R7-RMR
  binding signal: 4.78 log2 enrichment (interaction score)
PUM1 PUF domain R7-RTC
  binding signal: 3.51 log2 enrichment (interaction score)

## GGCUAGAACUAGUGGAUCCCCCGGCGCCCGGCGGCUCGAGCCCGGGUAAGUGUUAAUAGUCUGCAUGCCGCCGGGCGCCAUGCCUGCAGGUCGACUCUAGAAAACAUG
PUM1 PUF domain R5-RFS
  binding signal: 5.12 log2 enrichment (interaction score)
PUM1 PUF domain R5-FHG
  binding signal: 3.39 log2 enrichment (interaction score)

## GGCUAGAACUAGUGGAUCCCCCGGCGCCCGGCGGCUCGAGCCCGGGUAAGUCUAAAUAGUCUGCAUGCCGCCGGGCGCCAUGCCUGCAGGUCGACUCUAGAAAACAUG
PUM1 PUF domain R7-RMR
  binding signal: 2.46 log2 enrichment (interaction score)

## GGCUAGAACUAGUGGAUCCCCCGGCGCCCGGCGGCUCGAGCCCGGGUAAGCGUAAAUAGUCUGCAUGCCGCCGGGCGCCAUGCCUGCAGGUCGACUCUAGAAAACAUG
PUM1 PUF domain R8-LHK
  binding signal: 3.29 log2 enrichment (interaction score)
